# Screens (PubChem)
# Only a selection was taken, and hits are over-represented in it overall.
# ALOX12 inh: inhibitors of human 12S-lipoxygenase ALOX12 | Potency, µM (doses to about 108 µM), without a hit: top-dose activity change, negative = inhibition, actives largely listed as inhibitors | purified 12hLO, xylenol orange hydroperoxide absorbance | P18054 | actives 1.1% (n = 580,000); also: potency is read from the fitted curve at half-maximal effect
# Target sequence (P18054 whole entry, looked up): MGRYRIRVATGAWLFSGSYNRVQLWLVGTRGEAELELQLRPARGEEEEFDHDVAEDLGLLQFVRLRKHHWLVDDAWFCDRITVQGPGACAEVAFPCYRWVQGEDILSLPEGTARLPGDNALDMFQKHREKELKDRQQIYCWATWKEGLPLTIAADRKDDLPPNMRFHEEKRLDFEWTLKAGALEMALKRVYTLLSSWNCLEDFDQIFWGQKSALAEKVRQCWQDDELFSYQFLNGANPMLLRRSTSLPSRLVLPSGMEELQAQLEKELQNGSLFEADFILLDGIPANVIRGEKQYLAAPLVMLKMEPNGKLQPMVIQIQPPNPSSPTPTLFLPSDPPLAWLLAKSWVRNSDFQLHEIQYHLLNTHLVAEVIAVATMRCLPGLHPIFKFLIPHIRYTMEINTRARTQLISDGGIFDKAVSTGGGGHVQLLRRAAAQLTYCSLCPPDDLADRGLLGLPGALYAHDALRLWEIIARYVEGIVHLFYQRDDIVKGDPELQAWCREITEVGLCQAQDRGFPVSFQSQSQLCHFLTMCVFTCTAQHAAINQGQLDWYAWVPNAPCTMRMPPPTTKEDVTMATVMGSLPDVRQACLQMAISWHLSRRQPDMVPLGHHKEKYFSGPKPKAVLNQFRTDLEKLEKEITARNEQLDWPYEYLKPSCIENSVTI
#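 Purified human 12hLO at 150 nM in 25 mM Hepes, 0.01% Triton X-100, pH 7.0, preincubated 15 min at room temperature with compound. Reaction started with 40 uM arachidonic acid, 30 min at room temperature. Hydroperoxide measured by Fe-xylenol orange, 573/405 nm absorbance ratio.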
# TDP1 cell noCPT: qHTS for Inhibitors of human tyrosyl-DNA phosphodiesterase 1 (TDP1): qHTS in cells in absence of CPT. actives 15% (n = 420,000). Potency, µM (titrated, usually from 46.2 µM), for the others: at the top dose activity change, negative = growth inhibition, usual class: inhibitors. DT40 Tdp1-/- hTDP1 cells, no CPT, ATP luminescence, 48 h; also: potency is read from the fitted curve at half-maximal effect; nearly all actives have a fitted effect of over 55% in size
#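 Chicken DT40 Tdp1-/- cells complemented with human TDP1, screened without camptothecin (DMSO vehicle only), 400 cells/well. Compounds pin-transferred, cells incubated at 37 °C for at least 48 hr. Growth read as ATP-dependent luminescence (CellTiter-Glo, 30 min at RT).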
# IL1B secr inh: inhibitors of inflammasome signaling (IL-1 beta secretion); actives 4.7% (n = 360,000); THP-1 LPS/ATP IL-1B secretion, AlphaLISA, 16 h; hits give low values; activity change, % at 57.5 µM; in the data active = activity change below about -50%; inconclusive = mostly about -30% to -49%
#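 THP-1 cells pretreated 1 hr with compounds (up to 57.5 uM final), then stimulated with LPS (250 ng/mL final) plus ATP (1.25 mM final); secreted IL-1B measured by AlphaLISA after 16 hr, decreased signal indicating inhibition.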
# DT40 TDP1 CPT: DT40-hTDP1 cell growth loss with CPT; chicken DT40 Tdp1-/-;hTDP1 cells + 20 nM CPT, ATP luminescence, 48 h; Potency, µM (doses to about 46.2 µM), inactives show at the top dose activity change, negative = growth inhibition, most hits filed as inhibitors; actives 12% (n = 420,000); AID 686979; also: potency is read from the fitted curve at half-maximal effect; nearly all actives have a fitted effect of over 55% in size
#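 Chicken DT40 Tdp1-/- cells complemented with human TDP1, 400 cells/well, exposed to compounds plus 20 nM camptothecin for at least 48 h at 37 C; viability read as ATP content by CellTiter-Glo luminescence.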
# HT1080NT lethal: kills 2HG-producing HT-1080-NT fibrosarcoma cells; HT-1080-NT fibrosarcoma viability, CellTiter-Glo ATP luminescence, 48 h; Potency, µM (top dose mostly 46.1 µM), for inactives: top-dose activity, negative = less viability, actives largely listed as cytotoxic; actives 1.6% (n = 360,000); AID 686970;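 also: NT is the 2HG producing partner of a matched IDH1 knockdown line; potency is read from the fitted curve at half-maximal effect; 0% = DMSO-treated cells and -100% = media-only wells without cells; nearly all actives have a fitted effect of over 55% in size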
#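 Compounds were tested in concentration-response format on HT-1080-NT cells for 48 hours at 37 degrees C. Cell viability came from CellTiter-Glo luminescence; curves were classified by r2, response magnitude and activity.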
# HT1080 IDH1KD tx: HT-1080 IDH1 knockdown cell toxicity (counter line); actives 2% (n = 360,000); HT-1080 IDH1 knockdown viability, ATP luminescence, 48 h; Potency, µM (doses to about 46.1 µM), for inactives: at the top dose activity, negative = toxicity, hits mostly cytotoxic;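 also: potency is read from the fitted curve at half-maximal effect; 0% = DMSO wells and -100% = cell-free medium wells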
#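 Luminescent ATP read-out (CellTiter-Glo, 10 min at room temperature) after 48 h compound exposure at 37 °C gave viability of IDH1-knockdown HT-1080 cells. Activity was normalised to DMSO and cell-free wells, then fitted as concentration-response curves.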
# Numbers without * were called inactive; ? = inconclusive; / = not tested or not shown; [ ] = dose if it differs, or a comment. Unless noted, calls follow the shape of the dose curve; as a rule, active = well fitted curve in the direction sought with a large enough effect; inconclusive = small, poorly fitted or top-dose-only effect, or another doubt; inactive = no such curve, though single readings can be large; an effect the other way counts as inactive or inconclusive. Unless noted, % is scaled to controls: 0 for no effect and ±100 for the full control effect.
SMILES,ALOX12 inh,TDP1 cell noCPT,IL1B secr inh,DT40 TDP1 CPT,HT1080NT lethal,HT1080 IDH1KD tx
O=C1CCN(S(=O)(=O)c2ccccc2)CCCC(C(=O)NCc2cc(F)cc(F)c2)CCN1 (stereo unspecified),-15%,/,/,/,/,/
CC(C)CNC(=O)C1(C)CCCN1Cc1ccccc1OC(F)F (stereo unspecified),-11%,23µM*,-5,21µM*,-11%,3%
COc1cccc(NS(=O)(=O)c2ccc3c(c2)CCN3C(C)=O)c1,6%,7.3µM*,15,7.3µM*,-12%,-17%
CCNc1nc(NC(C)C)nc(N(C#N)CCOc2ccc(Cl)cc2Cl)n1,-7%,?,-21,?,-16%,-23%
CCS(=O)(=O)c1cccc(C(=O)N2CCN(c3nc4c(C)ccc(Cl)c4s3)CC2)c1,-16%,?,/,16µM*,/,/
CCOC(=O)C1(CC2CC2)CCN(Cc2ccc(C(=O)OC)cc2)CC1,-3%,23µM*,5,?,-1%,20%
O=C(NCCO)c1cc2c([nH]c3ccccc32)c(-c2ccccc2)n1,?,16µM*,?,?,-25%,-29%
O=C(Nc1nnc(-c2cccnc2)o1)c1cccc(Cl)c1,0%,16µM*,14,23µM*,-14%,-26%
c1ccc(C2=NOC3(CCCN(Cc4cccc5ccccc45)C3)C2)nc1 (stereo unspecified),31%,/,/,/,/,/
CN(Cc1cccnc1)C1CN(C(=O)C2CCCC2)C1,49%,/,/,/,/,/
CCN1CCCCC12Cc1ccccc1CN(C(=O)c1c(C)noc1C)C2 (stereo unspecified),-1%[6.33 µM],/,/,/,/,/
Cc1nn(CC(=O)Nc2ccc(N3CCCCC3)cc2)c(=O)c2ccccc12,-10%,/,/,/,/,/
COc1ccc(CNC(=O)CCCCCNc2nc(=S)[nH]c3ccccc23)cc1,-8%,10µM*,-16,?,-10%,-13%
Clc1ccc(N=Cc2ccc(Br)cc2)cc1Cl,57%,/,/,/,/,/
CC(C)NC(=O)c1ccc2c(=O)n(CC3CCCO3)c(=S)[nH]c2c1 (stereo unspecified),7%,-25%,16,3%,2%,0%
Nc1nonc1-n1nnc(C(=O)N/N=C/c2cccnc2)c1CSC1=NCCS1,-9%,?,/,-4%,?,?
Cc1cc(C(=O)N2CCC(c3nccn3Cc3ccncc3)CC2)c(C)o1,15%,/,/,/,/,/
O=[N+]([O-])c1cc(Cl)cc2c1nc(NCCO)c1ccccc12,5%,?,-83*,18%,?,?
[O-]/C(=C(\C(=S)Nc1ccc(SC(F)F)cc1)[n+]1ccccc1)c1ccc(Cl)cc1Cl,?,10µM*,-69*,10µM*,-10%,-19%
CC(C)CN1CC(CNC(=O)c2ccc(Oc3ccccc3)cc2)Oc2ccnc(-c3ccc(OCC(=O)O)cc3)c2C1=O (stereo unspecified),-2%,/,/,/,/,/
CC(c1ccccc1)n1c(-c2ccccc2)n[nH]c1=S (stereo unspecified),/,-30%,/,-17%,/,/
Cc1c(C(=O)NCc2ccc(C(F)(F)F)cc2)sc(=O)n1Cc1ccc(S(=O)(=O)N(C)C)cc1,14%,23µM*,0,23µM*,-11%,-14%
Nc1sc(-c2ccccc2)cc1C(=O)NCCc1c[nH]c2ccccc12,-2%,15µM*,-15,16µM*,?,?
N#CC(c1c(Cl)cccc1N1CCCCC1)N1CCCCC1 (stereo unspecified),-14%,/,/,/,/,/
COc1cc(C(=O)N(Cc2ccccc2)c2cccc(C)c2)ccc1OCC(=O)N1CCOCC1,1%,16µM*,-17,?,0%,-3%
SMILES,ALOX12 inh,TDP1 cell noCPT,IL1B secr inh,DT40 TDP1 CPT,HT1080NT lethal,HT1080 IDH1KD tx
COc1ccc(NC(=O)c2c(N)no[n+]2[O-])cc1,-16%,-26%,-20,-5%,0.73µM*,0.73µM*
Cn1c(=O)[nH]c(=O)c2c1nc(Br)n2C/C=N/Nc1ccccc1,-22%,-14%,-3,-28%,3.7µM*,5.8µM*
Cc1ccc(OCc2n[nH]c(=S)n2N)cc1C,?,0%,24,6%,2%,7%
Cc1cccc(N(C(=O)c2snc(C(N)=O)c2N)C(C(=O)NC2CCCC2)c2ccncc2)c1 (stereo unspecified),-13%,-1%,23,0%,1%,5%
CC(C)CCN1CCC(N2CCN(S(=O)(=O)c3ccc(F)c(Cl)c3)CC2)C1=O (stereo unspecified),38%,/,/,/,/,/
COc1ccc(-c2nc(-c3nnn4c3COC(c3ccc(C)cc3)C4)no2)cc1 (stereo unspecified),38%,/,/,/,/,/
CCCN(CC(=O)c1cc(C)n(C)c1C)S(=O)(=O)c1cccc(C(F)(F)F)c1,0%,?,-3,23µM*,-16%,-7%
OC(Cc1ccc2ccccc2n1)c1c(Cl)cccc1Cl (stereo unspecified),/,-26%,/,4%,/,/
Cc1csc(NC(=O)c2cc(-c3ccccc3)nc3ccccc23)n1,?,15µM*,/,?,-23%,-24%
CCOc1cc(-c2sc(Nc3ccc(CC)cc3)n[n+]2-c2ccccc2)ccc1OC,?,18µM*,2,16µM*,-10%,-1%
O=C(Nc1cccc(C(F)(F)F)c1)c1cc(-c2ccc(Cl)cc2)on1,-25%,?,/,?,/,/
CCN(C)CC12CC3CC(CC(C3)C1)C2,-20%,/,/,/,/,/
C[C@H](CO)N1C[C@H](C)[C@@H](CN(C)Cc2ccc(Cl)c(Cl)c2)Oc2c(NC(=O)Cc3ccccc3)cccc2C1=O,-14%,15µM*,?,?,-28%,?
CCCCN1CCc2c(c3ccccc3n2Cc2ccccc2)C1,10%,23µM*,-23,16µM*,?,?
CC(NC(=O)Cn1nc(-c2ccc(F)cc2)oc1=O)c1ccc(F)cc1 (stereo unspecified),1%,/,/,/,/,/
C=CCc1cccc(/C=N/NC(=O)CCC(=O)Nc2ccc(C)cc2)c1O,13%,10µM*,60,15µM*,-30%,?
CC(C)n1c(/C=C/c2ccccc2)nc2ccccc21,-16%,?,-78*,-6%,26%,2%
COc1cc([N+](=O)[O-])cc(/C=N/NC(=O)C(O)(c2ccccc2)c2ccccc2)c1O,4%,?,-7,4.1µM*,?,?
CCOc1cc(/C=C/c2cccc[n+]2C)ccc1OCC(=O)Nc1ccc(C)cc1,?,16µM*,-71*,21µM*,-1%,-5%
